Where “and” joins values, the source holds several entries; their conditions need not be identical. Equal values may be shown once. Inconclusive results are not listed. A structure can be active in one record and inactive in another. Calls of active or inactive are those of the source. Unless noted, calls come from the whole dose curve; as a rule, active = well fitted curve in the direction sought with a large enough effect in the repeat runs; inconclusive = weak or mixed curves; inactive = no such curve, though single readings can be large; an effect the other way counts as inactive or inconclusive.
Assays:
[1] = qHTS assay to identify small molecule antagonists of the sonic hedgehog signaling (Shh) pathway (AID 1259369; calls by dose curve; note: nearly all actives have a fitted effect of over 45% in size; note: potency is the fitted concentration of half-maximal effect)
Method in brief: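 Antagonist mode: compound added to 3T3 Gli1-Luc cells followed by conditioned-medium stimulation, 24 h at 37 C, 5% CO2. Inhibition taken as loss of Gli1-driven luciferase luminescence.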

[2] = target: Estrogen receptor beta (Homo sapiens) (UniProt Q92731); test: qHTS assay to identify small molecule agonists of the estrogen receptor beta (ER-beta) signaling pathway (AID 1259377; active = well fitted activation curve with a large enough effect in the signal ratio in the repeat runs, not every such curve was filed as active; the % refers to the signal ratio)
Chain of Estrogen receptor beta (Homo sapiens) (Q92731 whole entry, looked up): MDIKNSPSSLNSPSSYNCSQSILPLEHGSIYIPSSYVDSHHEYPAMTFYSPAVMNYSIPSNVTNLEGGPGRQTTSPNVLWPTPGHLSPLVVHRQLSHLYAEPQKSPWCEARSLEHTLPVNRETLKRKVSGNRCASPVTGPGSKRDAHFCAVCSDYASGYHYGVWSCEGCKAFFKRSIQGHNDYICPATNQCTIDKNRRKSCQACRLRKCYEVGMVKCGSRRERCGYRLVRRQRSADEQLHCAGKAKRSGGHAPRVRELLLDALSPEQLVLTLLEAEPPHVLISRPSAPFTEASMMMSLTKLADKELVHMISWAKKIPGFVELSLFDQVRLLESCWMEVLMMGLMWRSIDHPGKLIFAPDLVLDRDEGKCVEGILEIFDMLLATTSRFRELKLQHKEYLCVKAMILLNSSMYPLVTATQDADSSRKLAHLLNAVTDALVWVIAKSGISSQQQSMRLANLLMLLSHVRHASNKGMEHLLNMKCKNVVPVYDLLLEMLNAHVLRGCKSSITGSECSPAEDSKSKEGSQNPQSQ
Method in brief: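 Read-out: beta-lactamase FRET fluorescence. Cell line: ER-beta-UAS-bla HEK293T in 2% charcoal-stripped FBS. Exposure: 16 hr at 37C. Substrate step: 2 h at room temperature.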

[3] = target: Estrogen receptor beta (Homo sapiens) (UniProt Q92731); test: qHTS assay to identify small molecule antagonists of the estrogen receptor beta (ER-beta) signaling pathway (AID 1259378; active = well fitted inhibition curve with a large enough effect in the signal ratio in the repeat runs, not every such curve was filed as active; the % refers to the signal ratio)
Method in brief: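 ER-beta-UAS-bla HEK293T (GripTite) cells in 2% charcoal-stripped FBS medium were preincubated 6 hr at 37C, dosed with compound, then stimulated with 1 nM E2 (final) for 16 hr; beta-lactamase reporter read by B/G FRET fluorescence after 2 hr substrate loading.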

[4] = qHTS assay to identify small molecule agonists of the androgen receptor (AR) signaling pathway in the presence of an antagonist - cell viability counter screen (AID 1259379); note: nearly all actives have a fitted effect of over 25% in size; note: potency is the fitted concentration of half-maximal effect
Method in brief: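 Cytotoxicity counter-screen run in the same wells as the nilutamide-challenged (3.0 µM final) AR agonist assay in MDA-kb2 cells. Compounds tested at 15 concentrations for 16 h, 37 °C without CO2; CellTiter-Fluor fluorescence read.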

[5] = qHTS assay to identify small molecule agonists of the estrogen receptor beta (ER-beta) signaling pathway - cell viability counter screen (AID 1259380); note: nearly all actives have a fitted effect of over 30% in size; note: potency is the fitted concentration of half-maximal effect
Method in brief: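 Cell viability counter screen: CellTiter-Glo luminescence (30 min, room temperature) measured in the same wells as the beta-lactamase readout, after 16 hr compound exposure at 37C of ER-beta-bla HEK293T cells in 2% charcoal-stripped FBS medium.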

[6] = qHTS assay to identify small molecule antagonists of the estrogen receptor beta (ER-beta) signaling pathway - cell viability counter screen (AID 1259382); note: series mostly up to about 92 µM; nearly all actives have a fitted effect of over 55% in size
Method in brief: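 Cytotoxicity was measured in the same wells by CellTiter-Glo luminescence after 30 min at room temperature. Cells were ER-beta-bla HEK293T in charcoal-stripped serum, given compound together with 1 nM E2 and incubated 16 h at 37C.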

[7] = target: Estrogen receptor (Homo sapiens) (UniProt P03372); test: qHTS assay to identify small molecule agonists of the estrogen receptor alpha (ER-alpha) signaling pathway in the presence of an antagonist (AID 1259383; calls by dose curve; note: top concentration of the series differs between compounds; nearly all actives have a fitted effect of over 15% in size)
Chain of Estrogen receptor (Homo sapiens) (P03372 whole entry, looked up): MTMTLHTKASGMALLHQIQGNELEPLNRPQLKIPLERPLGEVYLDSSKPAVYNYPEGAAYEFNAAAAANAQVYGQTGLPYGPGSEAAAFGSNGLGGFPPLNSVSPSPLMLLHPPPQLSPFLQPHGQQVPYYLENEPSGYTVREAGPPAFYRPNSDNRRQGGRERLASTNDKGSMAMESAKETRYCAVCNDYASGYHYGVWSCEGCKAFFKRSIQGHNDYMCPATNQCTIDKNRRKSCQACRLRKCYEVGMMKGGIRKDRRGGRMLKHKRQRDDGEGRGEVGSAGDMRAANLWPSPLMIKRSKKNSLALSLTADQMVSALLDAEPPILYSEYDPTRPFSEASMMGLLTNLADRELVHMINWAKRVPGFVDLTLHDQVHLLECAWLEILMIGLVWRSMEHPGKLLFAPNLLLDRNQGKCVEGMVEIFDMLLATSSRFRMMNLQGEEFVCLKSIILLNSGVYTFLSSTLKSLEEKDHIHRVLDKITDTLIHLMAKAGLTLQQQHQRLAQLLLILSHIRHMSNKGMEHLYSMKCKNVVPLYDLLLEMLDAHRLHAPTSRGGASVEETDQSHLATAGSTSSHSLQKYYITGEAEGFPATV
Method in brief: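 Agonist-mode confirmation run in the presence of 10.0nM (final) ICI-182,780 antagonist. The reporter was ERE-driven luciferase in VM7Luc4E2 cells, grown in charcoal-stripped serum. Cells were exposed to 15-concentration compound series for 22hr, then ONE-Glo luminescence was read.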

[8] = qHTS assay to identify small molecule agonists or antagonists of the thyroid stimulating hormone receptor (TSHR) signaling pathway - wild type cell line counter screen (AID 1259384; calls by dose curve)
Method in brief: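 Wild-type HEK293 cells were plated 18 h at 37 C/5% CO2, pin-dosed with compound plus Ro20-1724 medium, held 30 min at room temperature, then given cAMP-d2 and anti-cAMP-cryptate; fluorescence was read after 1 h. Fifteen concentrations, triplicate.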

[9] = target: Thyrotropin receptor (Homo sapiens) (UniProt P16473); test: qHTS assay to identify small molecule antagonists of the thyroid stimulating hormone receptor (TSHR) signaling pathway (AID 1259385; calls by dose curve; note: nearly all actives have a fitted effect of over 20% in size; note: potency is the fitted concentration of half-maximal effect)
Chain of Thyrotropin receptor (Homo sapiens) (P16473 whole entry, looked up): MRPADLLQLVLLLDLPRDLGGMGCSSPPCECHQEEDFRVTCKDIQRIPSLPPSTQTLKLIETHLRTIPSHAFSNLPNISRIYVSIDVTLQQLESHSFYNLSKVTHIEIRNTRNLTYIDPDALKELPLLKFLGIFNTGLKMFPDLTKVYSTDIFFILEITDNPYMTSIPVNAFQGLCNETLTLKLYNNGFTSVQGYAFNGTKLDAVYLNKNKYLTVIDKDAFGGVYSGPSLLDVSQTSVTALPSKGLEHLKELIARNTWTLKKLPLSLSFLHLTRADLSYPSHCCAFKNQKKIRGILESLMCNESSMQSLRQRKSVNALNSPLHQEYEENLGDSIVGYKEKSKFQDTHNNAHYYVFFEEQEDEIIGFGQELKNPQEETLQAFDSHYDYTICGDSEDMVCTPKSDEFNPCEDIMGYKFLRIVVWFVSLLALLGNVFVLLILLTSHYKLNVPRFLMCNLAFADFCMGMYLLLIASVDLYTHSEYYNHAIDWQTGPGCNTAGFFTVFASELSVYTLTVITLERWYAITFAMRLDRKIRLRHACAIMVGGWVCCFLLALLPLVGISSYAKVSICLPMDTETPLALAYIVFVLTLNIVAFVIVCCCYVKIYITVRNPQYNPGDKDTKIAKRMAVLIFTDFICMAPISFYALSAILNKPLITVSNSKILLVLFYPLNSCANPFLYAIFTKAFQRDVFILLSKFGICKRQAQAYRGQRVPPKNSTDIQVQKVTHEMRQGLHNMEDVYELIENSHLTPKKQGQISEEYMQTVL
Method in brief: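 TSHR-HEK293 cells were plated and held 18 h at 37C/5% CO2, then given compound plus Ro20-1724 and stimulated with TSH at 1.5 ng/mL final. After 30 min at room temperature, cAMP was detected with cAMP-d2/anti-cAMP-cryptate (1 h) by fluorescence.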

[10] = qHTS assay to identify small molecule agonists of the estrogen receptor alpha (ER-alpha) signaling pathway in the presence of an antagonist - cell viability counter screen (AID 1259386); note: series mostly up to about 92 µM; nearly all actives have a fitted effect of over 30% in size
Method in brief: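 Compounds tested at 15 concentrations for 22 h at 37C alongside 10.0nM (final) ICI-182,780 antagonist, in VM7Luc4E2 cells grown in phenol red-free, charcoal-stripped medium. Viability read by CellTiter-Fluor fluorescence after 1 h reagent incubation.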

[11] = target: Progesterone receptor (Homo sapiens) (UniProt P06401); test: qHTS assay to identify small molecule agonists of the progesterone receptor (PR) signaling pathway (AID 1346784; calls by dose curve; note: nearly all actives have a fitted effect of over 30% in size)
Chain of Progesterone receptor (Homo sapiens) (P06401 whole entry, looked up): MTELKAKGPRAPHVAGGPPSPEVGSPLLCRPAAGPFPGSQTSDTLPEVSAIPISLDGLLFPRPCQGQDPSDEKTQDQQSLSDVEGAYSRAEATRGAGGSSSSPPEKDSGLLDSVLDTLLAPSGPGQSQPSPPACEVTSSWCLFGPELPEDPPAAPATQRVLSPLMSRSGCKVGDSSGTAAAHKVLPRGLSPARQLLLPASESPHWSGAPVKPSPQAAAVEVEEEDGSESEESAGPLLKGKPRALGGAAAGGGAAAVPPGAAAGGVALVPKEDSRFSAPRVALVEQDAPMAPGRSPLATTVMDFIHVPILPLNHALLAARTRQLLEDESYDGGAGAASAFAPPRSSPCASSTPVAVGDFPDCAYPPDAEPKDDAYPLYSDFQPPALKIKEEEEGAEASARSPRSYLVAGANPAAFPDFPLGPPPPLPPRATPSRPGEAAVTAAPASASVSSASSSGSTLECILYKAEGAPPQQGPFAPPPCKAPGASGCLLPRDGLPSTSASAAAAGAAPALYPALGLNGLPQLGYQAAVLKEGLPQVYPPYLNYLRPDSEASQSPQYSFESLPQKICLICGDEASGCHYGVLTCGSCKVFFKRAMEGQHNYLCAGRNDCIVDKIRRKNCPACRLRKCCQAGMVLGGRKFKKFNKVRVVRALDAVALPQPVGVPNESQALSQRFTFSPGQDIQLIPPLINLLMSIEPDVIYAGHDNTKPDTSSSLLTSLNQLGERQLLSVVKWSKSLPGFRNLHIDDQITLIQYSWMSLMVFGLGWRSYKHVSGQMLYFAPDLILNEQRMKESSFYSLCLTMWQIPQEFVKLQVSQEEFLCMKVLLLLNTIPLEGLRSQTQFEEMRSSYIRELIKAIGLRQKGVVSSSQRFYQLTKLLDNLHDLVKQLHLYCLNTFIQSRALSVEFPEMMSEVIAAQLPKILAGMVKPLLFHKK
Method in brief: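 Compounds were tested for PR agonism in HEK 293T cells bearing a beta-lactamase gene under UAS control. Treatment lasted 16 hr at 37C; signal came from fluorescence of a FRET substrate.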

[12] = target: Progesterone receptor (Homo sapiens) (UniProt P06401); test: qHTS assay to identify small molecule antagonists of the progesterone receptor (PR) signaling pathway (AID 1346795; active = well fitted inhibition curve with a large enough effect in the signal ratio in the repeat runs, not every such curve was filed as active; the % refers to the signal ratio)
Method in brief: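 In HEK293T cells bearing the PR-UAS-bla reporter, compound effects on promegestone-driven (1 nM) beta-lactamase expression are assessed after 16 hr using a fluorescent FRET substrate incubated 2 hr at room temperature.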

[13] = qHTS assay to identify small molecule antagonists of the progesterone receptor (PR) signaling pathway - cell viability counter screen (AID 1346798); note: series mostly up to about 92 µM; nearly all actives have a fitted effect of over 50% in size
Method in brief: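 Following a 4 hr attachment, PR-UAS-bla HEK293T cells in charcoal-stripped FBS medium were exposed to compounds with R5020 for 16 hr; CellTiter-Glo was added and luminescence read after 30 min at room temperature.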

[14] = qHTS assay to identify small molecule agonists of the progesterone receptor (PR) signaling pathway - cell viability counter screen (AID 1346799; calls by dose curve; note: nearly all actives have a fitted effect of over 45% in size; note: potency is the fitted concentration of half-maximal effect)
Method in brief: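 Here, 3,000 PR-UAS-bla HEK293T cells per well were treated with compounds for 16 hr after a 6 hr preincubation at 37C and 5% CO2; cell viability is the CellTiter-Glo luminescence signal.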

[15] = qHTS assay to identify small molecule antagonists of the TGF-beta/Smad signaling pathway - cell viability counter screen (AID 1346824); note: nearly all actives have a fitted effect of over 50% in size
Method in brief: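 SBE-bla HEK 293T cells were plated overnight at 37 C, then given compounds in DMSO plus TGF-beta1 (added as 0.25 ng/mL solution) for 5 hr. After the bla read, CellTiter-Glo was added to the same wells and luminescence read after 30 min at room temperature.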

[16] = qHTS assay to identify small molecule agonists of the TGF-beta/Smad signaling pathway - cell viability counter screen (AID 1346829); note: top concentration of the series differs between compounds; nearly all actives have a fitted effect of over 45% in size
Method in brief: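 Tox21 qHTS format: SBE-bla HEK 293T cells treated with DMSO-dissolved compounds for 5 hr; CellTiter-Glo luminescence after 30 min at room temperature.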

[17] = qHTS assay to identify small molecule agonists of the TGF-beta/Smad signaling pathway (AID 1346859; active = well fitted activation curve with a large enough effect in the signal ratio in the repeat runs, not every such curve was filed as active; the % refers to the signal ratio; note: series mostly up to about 77 µM)
Method in brief: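 Each well held 4,000 SBE-bla HEK 293T cells incubated overnight before compound addition; 5 hr later the cleavable FRET substrate went on for 2 hr at room temperature, and fluorescence was read at two emissions.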

[18] = target: Thyrotropin-releasing hormone receptor (Homo sapiens) (UniProt P34981); test: qHTS assay to identify small molecule antagonists of the thyrotropin-releasing hormone receptor (TRHR) signaling pathway (AID 1346877; active = well fitted inhibition curve with a large enough effect in the repeat runs, not every such curve was filed as active; note: series mostly up to about 51 µM)
Chain of Thyrotropin-releasing hormone receptor (Homo sapiens) (P34981 whole entry, looked up): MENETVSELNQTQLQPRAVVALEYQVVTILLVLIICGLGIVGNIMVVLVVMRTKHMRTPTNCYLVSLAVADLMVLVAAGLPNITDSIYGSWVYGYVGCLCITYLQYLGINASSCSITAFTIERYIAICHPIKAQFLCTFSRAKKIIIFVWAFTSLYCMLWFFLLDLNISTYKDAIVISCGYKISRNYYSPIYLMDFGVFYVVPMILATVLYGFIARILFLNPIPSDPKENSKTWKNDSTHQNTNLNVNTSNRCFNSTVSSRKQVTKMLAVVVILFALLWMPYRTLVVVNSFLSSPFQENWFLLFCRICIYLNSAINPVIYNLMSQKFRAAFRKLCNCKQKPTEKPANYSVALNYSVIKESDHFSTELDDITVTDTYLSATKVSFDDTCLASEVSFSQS
Method in brief: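 Antagonist mode: after a 5 min room-temperature compound exposure, cells were stimulated with 1 nM (final) TRH. Dye-loaded TRHR-HEK293 cells were used, and calcium-dependent fluorescence was followed for 3 min, with 15-point titrations run in triplicate.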

[19] = target: Thyrotropin-releasing hormone receptor (Homo sapiens) (UniProt P34981); test: qHTS assay to identify small molecule agonists of the thyrotropin-releasing hormone receptor (TRHR) signaling pathway (AID 1346891; calls by dose curve; note: series mostly up to about 58 µM)
Method in brief: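 Screening of agonists relied on calcium signalling in HEK293 cells expressing human TRHR: dye loading 2 h at 37 °C preceded compound addition and a 3-min fluorescence time course.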

[20] = target: Androgen receptor (Homo sapiens) (UniProt P10275); test: qHTS assay to identify small molecule agonists of the androgen receptor (AR) signaling pathway in the presence of an antagonist (AID 1259381; calls by dose curve; note: nearly all actives have a fitted effect of over 15% in size)
Chain of Androgen receptor (Homo sapiens) (P10275 whole entry, looked up): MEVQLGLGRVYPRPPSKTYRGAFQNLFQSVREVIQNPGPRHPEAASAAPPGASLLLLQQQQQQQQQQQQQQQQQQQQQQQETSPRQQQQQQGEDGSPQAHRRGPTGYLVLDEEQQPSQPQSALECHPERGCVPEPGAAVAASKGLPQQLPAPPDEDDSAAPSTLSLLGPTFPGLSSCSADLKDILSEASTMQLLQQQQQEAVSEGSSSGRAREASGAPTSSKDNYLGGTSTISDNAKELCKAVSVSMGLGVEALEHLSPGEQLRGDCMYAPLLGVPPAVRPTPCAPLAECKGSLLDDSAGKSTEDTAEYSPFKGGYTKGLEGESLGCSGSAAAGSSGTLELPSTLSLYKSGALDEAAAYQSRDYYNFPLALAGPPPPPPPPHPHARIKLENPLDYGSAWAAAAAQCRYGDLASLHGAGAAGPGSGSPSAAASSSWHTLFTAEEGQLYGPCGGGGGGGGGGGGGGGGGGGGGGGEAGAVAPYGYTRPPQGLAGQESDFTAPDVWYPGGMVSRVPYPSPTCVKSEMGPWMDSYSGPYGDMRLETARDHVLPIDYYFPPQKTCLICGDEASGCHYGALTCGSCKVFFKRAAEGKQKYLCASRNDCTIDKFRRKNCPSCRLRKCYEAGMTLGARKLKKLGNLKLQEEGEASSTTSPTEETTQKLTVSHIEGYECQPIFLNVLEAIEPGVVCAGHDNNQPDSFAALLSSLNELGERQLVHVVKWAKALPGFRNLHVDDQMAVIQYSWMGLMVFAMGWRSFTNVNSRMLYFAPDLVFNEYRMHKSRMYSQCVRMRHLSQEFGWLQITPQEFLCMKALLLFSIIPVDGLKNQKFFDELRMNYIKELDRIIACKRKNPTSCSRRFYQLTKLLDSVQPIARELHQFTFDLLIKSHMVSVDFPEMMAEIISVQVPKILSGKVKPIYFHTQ
Method in brief: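 Agonist-mode confirmation run against 3.0 uM final nilutamide: compounds titrated at 15 concentrations onto MDA-kb2 MMTV-luciferase reporter cells. Luminescence measured with ONE-Glo following 16 hr incubation, 37C, 0% CO2.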

Measured: Potency

Cn1cnc([N+](=O)[O-])c1Sc1ncnc2nc[nH]c12
active: [1] 30.4 µM | [5] 4.83 µM and 8.41 µM
3.83 µM (active) and inactive: [14]
not listed: [20]
inactive: all other assays above

CC(C)=CCCC(C)CCO (stereo unspecified)
not listed: [14] | [20]
inactive: all other assays above

CC(C)OB(OC(C)C)OC(C)C
not listed: [8] | [9] | [18] | [19] | [20]
inactive: all other assays above

O=P(O)(O)O
not listed: [7] | [14] | [20]
inactive: all other assays above

CCCCCCCCCCCO
not listed: [6] | [10] | [18] | [19] | [20]
inactive: all other assays above

c1ccc2c(c1)Oc1ccccc1S2
not listed: [20]
inactive: all other assays above

OC(CCl)CCl
not listed: [6] | [18] | [19] | [20]
inactive: all other assays above

Clc1nc(Cl)c(Cl)c(Cl)c1Cl
active: [4] 61.4 µM
not listed: [7] | [10] | [18] | [19] | [20]
inactive: all other assays above

CC(=O)CC/C=C(\C)CCC=C(C)C
not listed: [20]
inactive: all other assays above

CCCCC(CC)COC(=O)c1ccc(N(C)C)cc1 (stereo unspecified)
not listed: [18] | [19] | [20]
inactive: all other assays above

CN(C)CCN(Cc1cccs1)c1ccccn1
not listed: [2] | [3] | [18] | [19] | [20]
inactive: all other assays above

COc1cc([C@@H]2c3cc4c(cc3[C@H](O)[C@H]3COC(=O)[C@H]23)OCO4)cc(OC)c1OC
active: [1] 5.4 nM and 16.8 nM
not listed: [4] | [7] | [12] | [13] | [14]
inactive: all other assays above

CCC(C)c1ccccc1O (stereo unspecified)
not listed: [6] | [7] | [20]
inactive: all other assays above

Cc1c(OCC(F)(F)F)ccnc1CS(=O)c1nc2ccccc2[nH]1 (stereo unspecified)
not listed: [3] | [6] | [7] | [10] | [12] | [13] | [14] | [20]
inactive: all other assays above

O=C(Nc1ccc(Cl)cc1)Nc1ccc(Cl)c(Cl)c1
12.1 µM (active) and inactive: [1]
active: [4] 21.6 µM and 24.3 µM and 26.6 µM | [5] 1.08 µM and 2.17 µM | [9] 61.1 µM
inactive: [2] | [20] | [7] | [8] | [11] | [15] | [16] | [17]

Reference: PubChem BioAssay (Tox21)
